Only some compounds are listed: those with a hit (about 2% of all), similar ones and a draw of the others.
EP2 antag – human EP2 receptor antagonists, primary screen, TR-FRET cAMP, C6 glioma cells; Prostaglandin E2 receptor EP2 subtype (Homo sapiens), P43116; C6 glioma cells expressing human EP2; cells stimulated with saturating PGE2; inhibition, % at 25 µM; 0.52% of 260,000 active; AID 1422, 2008;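 active = percent inhibition above 40 after rounding to a whole number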;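 also: rat C6 glioma host cells with rolipram phosphodiesterase inhibitor present; the protocol text gives 20 µM as final concentration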
CHT allo act – CHT positive allosteric modulators, primary screen, cell-based, membrane potential dye, choline EC20; High affinity choline transporter 1 (Homo sapiens), Q9GZV3; CHT-expressing cells; active compounds read high; LV-AA mutant CHT in HEK293 cells; B-score at 10 µM; 0.49% of 310,000 active; AID 488977, 2010;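 active = initial fluorescence not abnormally high and integrated response B-score, plate-corrected, over 3 SD above library mean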
Target sequence (Q9GZV3 whole entry, looked up): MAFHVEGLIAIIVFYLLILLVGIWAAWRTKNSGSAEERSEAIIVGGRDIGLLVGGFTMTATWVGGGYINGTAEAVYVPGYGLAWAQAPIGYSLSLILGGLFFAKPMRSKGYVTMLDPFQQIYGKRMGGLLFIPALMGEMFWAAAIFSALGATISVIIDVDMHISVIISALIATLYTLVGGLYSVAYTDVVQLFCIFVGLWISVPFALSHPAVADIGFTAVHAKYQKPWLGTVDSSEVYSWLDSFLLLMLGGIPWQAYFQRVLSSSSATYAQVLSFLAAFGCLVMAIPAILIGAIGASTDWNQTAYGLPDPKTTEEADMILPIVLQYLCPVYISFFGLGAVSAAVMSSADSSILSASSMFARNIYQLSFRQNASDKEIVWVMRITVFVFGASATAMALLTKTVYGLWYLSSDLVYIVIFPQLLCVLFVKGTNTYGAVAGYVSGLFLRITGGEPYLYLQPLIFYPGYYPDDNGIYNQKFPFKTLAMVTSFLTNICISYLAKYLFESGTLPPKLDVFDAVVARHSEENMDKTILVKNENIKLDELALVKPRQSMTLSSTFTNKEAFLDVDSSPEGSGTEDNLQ
EP2 modulator – EP2 receptor modulators, cAMP readout, primary screen, cell-based, HTRF cAMP, PGE2 stimulation; EP2-expressing cells, cAMP HTRF FRET, PGE2 co-stimulation; induction, % at 25 µM; Prostaglandin E2 receptor EP2 subtype (Homo sapiens), P43116; 0.83% of 260,000 active;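 active = compounds whose cAMP rise, as percent of the full-agonist control response, exceeds 60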;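 also: rat C6 glioma line stably carrying human EP2 under a CMV promoter; the protocol text gives 20 µM as final concentration; 100% = response of wells given 1 µM PGE2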
CHT inh – inhibitors of human choline transporter CHT; High affinity choline transporter 1 (Homo sapiens), Q9GZV3; CHT-expressing cells, membrane potential dye, choline response; active compounds read low; B-score at 10 µM; 0.86% of 310,000 active;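 active = B-score over 3 SD under the library average, and starting fluorescence ratio not unusually high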;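 also: choline stimulus applied at its EC90 after an EC20 pre-addition; B-score computed on integrated fluorescence ratio after choline addition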
Starred values were filed as active, the others as inactive; i = inactive; nt = not tested or not shown; ! = a repeat was not active.

SMILES	EP2 antag	CHT allo act	EP2 modulator	CHT inh
O=C(c1cccnc1)C1CCN(C(=O)Cc2ccc(F)cc2Cl)CC1	0	nt	-26	nt
COc1cc2c(cc1OC)-c1cc(=Nc3c(C)cc(C)cc3C)n(C)c(=O)n1CC2	6	nt	67*	nt
CCn1c(SCC(=O)Nc2ccc(C(=O)OC)cc2)nnc1-c1cccs1	11	i	1	i
CCCC(=O)N1c2cc(C)ccc2-c2c(ssc2=S)C1(C)C	7	nt	67*	nt
CC(C)c1ccc(-n2c(-c3ccccc3)c[n+]3c2CCc2ccccc2-3)cc1	14	nt	-70	nt
CN(C)S(=O)(=O)c1ccc(C(=O)Nc2ccc(S(=O)(=O)NC3=NCCCCC3)cc2)cc1	13	i	-4	i
Cc1sc2nc(C3CC3)n3c(=O)n(CC(=O)NC4CCCC4)nc3c2c1C	nt	nt	-3	nt
COc1ccc(S(=O)(=O)N2CCc3ccccc32)c2ccccc12	16	nt	30	nt
CCn1c(COc2ccc(=O)n(-c3ccccc3)n2)nnc1SCc1ccccc1	2	i	-9	i
Cc1sc2ccc3sccc3c2[n+]1C	19	12*	10	i
CC1CCCN(CC(=O)N2c3ccccc3Sc3ccccc32)C1 (stereo unspecified)	1	i	34	i
CCCn1c(SCC(=O)N2CCCCCC2)nnc1-c1ccoc1C	2	nt	25	nt
C/C=C/Cn1c(SCc2ccc(Cl)cc2)nc2c1c(=O)[nH]c(=O)n2C	7	i	63*	i
CN1CCCC1CCNc1ccc2sc3ccccc3c(=O)c2c1 (stereo unspecified)	44*	i	nt	i
CN(CCc1ccccn1)c1ccc2c(c1)Cc1ccccc1-2	52*	nt	-57	nt
O=C(CN1CCOCC1)Nc1sc2c(c1C(=O)c1ccc(Cl)cc1)CCC2	16	nt	62*	nt
CCn1c(=O)c(C(=O)NCc2ccc(OC)c(OC)c2)c(O)c2ccccc21	10	i	61*!	i
CC1CCN(CC(=O)N2c3ccccc3Sc3cc4ccccc4cc32)CC1	46*	nt	37	nt
Cc1cc(C)cc(N(CC(=O)N2CCC(C(N)=O)CC2)S(C)(=O)=O)c1	10	nt	-17	nt
COc1ccccc1CN(Cc1cc2cc(C)ccc2[nH]c1=O)Cc1nnnn1C1CCCC1	6	nt	65*	nt
COc1ccc2c(c1)c(/C=N/Nc1nc3ccccc3[nH]1)c(C)n2C	49*	i	-34	i
CN(C)c1ccc(C(c2nnnn2CC2CCCO2)N2CCN(C3CCCCC3)CC2)cc1 (stereo unspecified)	1	nt	-14	nt
CCCC(c1nnnn1C(C)(C)C)N(Cc1ccc(C)cc1)Cc1cc2cc(C)ccc2[nH]c1=O (stereo unspecified)	6	nt	22	nt
COc1ccc(C(=O)/C=C2/Sc3cc4c(cc3N2C)OCO4)cc1	77*	i	28	i
CC1CCN(C(=O)CSc2nc(COc3ccccc3)nc3ccccc23)CC1	9	nt	81*	nt
SMILES	EP2 antag	CHT allo act	EP2 modulator	CHT inh
COc1ccc2[nH]c3c(=S)nc[nH]c3c2c1	12	i	62*	i
Cc1ccsc1CN(Cc1cn[nH]c1-c1ccc(Cl)cc1)CC(C)O (stereo unspecified)	14	nt	26	nt
Cc1cc(C)c2[nH]c(=O)c(CN(Cc3ccco3)C(c3nnnn3C(C)(C)C)C(C)C)cc2c1 (stereo unspecified)	15	nt	70*	nt
Cn1c(=O)c2c(ncn2CN2CCN(Cn3cnc4c3c(=O)n(C)c(=O)n4C)CC2)n(C)c1=O	46*	nt	6	nt
O=C1/C(=C\c2cccc([N+](=O)[O-])c2O)SC(=S)N1Cc1ccccc1	nt	i	nt	-8.4*
Cc1ccc(S(=O)(=O)N=Nc2c(O)[nH]c3cc(O)c(C(=O)O)cc23)cc1	41*	nt	16	nt
COc1cc(OC)cc(C(=O)N2CCC(C(=O)NC(C)C)CC2)c1	9	nt	-18	nt
COc1cccc(-c2nc(-c3ccc(NC(=O)c4cccnc4)cc3)no2)c1	16	i	-6	i
O=C1c2ccccc2NC(c2ccc(Cl)cc2Cl)N1Cc1ccccc1 (stereo unspecified)	9	i	61*	i
N#Cc1c(-c2ccccc2)c(-c2ccccc2)nn(CC(=O)NNC(=O)Nc2ccc(Cl)cc2)c1=O	79*	i	2	i
CCOC(=O)c1cc(C)sc1NC(=S)Nc1ccccc1	9	i	65*	i
CCc1ccccc1NC1=NCC(=O)N1Cc1ccc(OC)cc1	15	i	41	i
CCCC(c1nnnn1C(C)(C)C)N(Cc1ccco1)Cc1cc2cc(C)ccc2[nH]c1=O (stereo unspecified)	7	nt	66*	nt
Cc1ccc(C(=O)N(CCO)Cc2cc3cc4c(cc3[nH]c2=O)OCCO4)cc1	11	nt	9	nt
CC[C@@H]1OC(=O)C[C@@H](O)[C@H](C)[C@@H](O[C@@H]2O[C@H](C)[C@@H](O)[C@H](N(C)C)[C@H]2O)[C@@H](CCN2C[C@H](C)C[C@H](C)C2)C[C@@H](C)C(=O)/C=C/C(C)=C\[C@@H]1CO[C@@H]1O[C@H](C)[C@@H](O)[C@@H](OC)[C@H]1OC	13	nt	8	nt
CCCNC(=O)C(C)Sc1nc(-c2ccccc2)cc(C(F)(F)F)n1 (stereo unspecified)	15	nt	-129	nt
CCc1ccc2[nH]c(=O)c(CN(Cc3cccs3)C(c3nnnn3C3CCCC3)C(C)C)cc2c1 (stereo unspecified)	10	nt	63*	nt
Cc1nccn1CCCN1C(=O)CNC1=S	3	i	26	i
CCCN1Cc2cccc(C(=O)Nc3ccc(-c4nc5ccccc5[nH]4)cc3)c2C1=O	7	i	10	i
Cc1c(C(N)=O)c(-c2ccccc2)nn1-c1ccccc1	6	i	-2	i
Cc1c(/C(Cc2ccccc2)=N/O)c2ccccc2n1C	1	i	63*	i
CC1Cc2ccccc2N1C(=O)CN1C(=O)N(C)N(C)c2ncccc21 (stereo unspecified)	6	nt	-70	nt
C=CC[n+]1c(/C=C/c2ccc(OC(C)=O)c(OC)c2)ccc2ccccc21	nt	7.4*	nt	i
Cc1cc(F)ccc1NC(=O)CCCSc1nc(-c2ccco2)cc(C(F)(F)F)n1	10	nt	-94	nt
Brc1ccc(CSc2nnc(-c3cccnc3)o2)cc1	6	i	-9	-6.3*
CCOc1ccc(Cl)cc1CNCCNCCO	8	i	17	i
Nc1nc(N)c2cc(Sc3ccc4ccccc4c3)ccc2n1	53*	i	-44	i
FC(F)(F)c1ccc(N=Cc2sc(N3CCOCC3)nc2-c2ccccc2)cc1	46*	i	34	i
Cc1cc(-c2cccs2)c2c(n1)sc1c(=O)[nH]c(=O)[nH]c12	47*	i	31	i
CCOc1ccccc1NC(=O)C(NCC1CCCCC1)c1ccccc1 (stereo unspecified)	9	i	65*	i

Compound activity from PubChem.
